# Shown are actives, neighbours in structure and some others; about 11% of the full set was active somewhere.
# ALDH1A1 inh: ALDH1A1 (human) enzyme inhibition. P00352. Purified ALDH1A1, NADH fluorescence, propionaldehyde substrate. Potency, µM (highest dose often 75.3 µM), without a hit: at the highest dose activity, negative = inhibition, usual class: inhibitors. 220,000 compounds, 7.3% hits. AID 1030; active means well fitted inhibition curve with a large enough effect, not every such curve was filed as active; inconclusive means small, poorly fitted or top-dose-only effect, or another doubt; inactive means no such curve, though single readings can be large or run the other way;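 further: potency means the concentration at half of the fitted maximal effect; plate controls were no enzyme wells and a reference inhibitor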
# Target sequence (P00352 whole entry, looked up): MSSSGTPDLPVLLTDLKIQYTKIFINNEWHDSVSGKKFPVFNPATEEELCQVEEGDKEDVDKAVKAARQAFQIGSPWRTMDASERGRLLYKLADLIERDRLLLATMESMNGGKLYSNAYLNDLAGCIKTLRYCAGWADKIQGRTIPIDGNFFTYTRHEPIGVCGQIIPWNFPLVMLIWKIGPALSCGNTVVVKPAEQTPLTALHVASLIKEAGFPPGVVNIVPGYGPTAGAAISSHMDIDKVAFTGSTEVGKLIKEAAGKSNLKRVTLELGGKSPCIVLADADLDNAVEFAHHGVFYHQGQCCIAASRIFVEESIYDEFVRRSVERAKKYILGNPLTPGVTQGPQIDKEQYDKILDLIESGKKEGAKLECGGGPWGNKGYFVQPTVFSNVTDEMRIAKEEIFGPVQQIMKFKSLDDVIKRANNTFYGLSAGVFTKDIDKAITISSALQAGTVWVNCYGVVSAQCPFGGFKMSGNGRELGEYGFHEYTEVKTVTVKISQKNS
# ALOX12 inhib: blocks human 12-lipoxygenase activity | P18054 | purified 12-hLO, xylenol orange hydroperoxide absorbance | Potency, µM (highest dose often 57.1 µM), inactives show at the top dose activity change, negative = inhibition, usual class: inhibitors | 150,000 compounds, 0.12% hits | AID 1452; further: potency means the concentration at half of the fitted maximal effect; nearly all actives have a fitted effect of over 55% in size
#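 Xylenol orange chromogenic assay: hydroperoxide from 12hLO oxidises Fe(II), giving red-shifted Fe(III)-XO absorbance. Conditions: 150 nM enzyme, 40 uM arachidonic acid, 25 mM Hepes pH 7.0, 0.01% Triton X-100, 30 min, room temperature.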
# PNC inhibitor: blocks assembly of the perinucleolar compartment. activity change (PNC), negative = inhibition, % at 10 µM. PC3M PTB-GFP, PNC prevalence imaging, 16 h; active compounds read low. 140,000 compounds, 3.1% hits;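 active means readout at or below -70, meaning at least 70% loss of cells showing the perinucleolar compartment, a nuclear body marking cancer cells; inconclusive means readout between -30 and a set limit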;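 further: plate controls were DMSO wells for no effect and camptothecin positive control wells for full effect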
#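 PC3M cells stably expressing PTB-GFP, 750–1000 cells/well, treated 16 h at 37 °C with compound (23 nl of library stock), in duplicate. After paraformaldehyde fixation and Hoechst stain, imaged at 20x; PNC prevalence scored by image analysis.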
# IMPase inh: cell-permeable inhibitors of inositol monophosphatase (IMPase) | P97697 | CHO-M1 cells, IP1 accumulation, HTRF TR-FRET ratio | inhibition (IP1 accumulation), % at 46.1 µM | 120,000 tested, under 10 active | AID 901; active means well fitted curve in the direction sought with a large enough effect in the signal ratio, not every such curve was filed as active; inconclusive means small, poorly fitted or top-dose-only effect, or a change in a side signal; inactive means no such curve, though single readings can be large or run the other way; the % refers to the signal ratio;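 further: cells stimulated with carbachol in lithium chloride buffer; plate controls were DMSO basal wells for no effect and reference inhibitor wells for full effect; higher means more IMPase inhibition seen as more IP1 and lower FRET ratio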
# Target sequence (P97697 whole entry, looked up): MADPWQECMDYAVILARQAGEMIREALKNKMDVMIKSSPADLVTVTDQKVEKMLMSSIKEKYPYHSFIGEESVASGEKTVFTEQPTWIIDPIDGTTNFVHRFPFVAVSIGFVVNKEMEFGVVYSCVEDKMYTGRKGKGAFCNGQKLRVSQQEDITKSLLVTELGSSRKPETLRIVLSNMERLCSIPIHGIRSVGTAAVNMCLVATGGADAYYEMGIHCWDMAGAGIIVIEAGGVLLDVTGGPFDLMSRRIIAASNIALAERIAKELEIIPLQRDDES
#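 Elevated IP1 in lysates lowers TR-FRET signal (665/620 ratio and 620 channel reported). Cells were CHO-M1, given carbachol (50 uM as added) plus 50mM LiCl, pH 7.4, 30 min, 37C; compounds titrated up to 46 uM; AC50 by Hill equation.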
# IMPase Li inh: cell-permeable IMPase inhibitors with lithium potentiation; Potency, µM (titrated, usually from 59.4 µM), without a hit: at the highest dose activity, negative = IMPase inhibition, actives largely listed as inhibitors; 210,000 compounds, 0.35% hits; AID 1457; CHO-M1 cells, IP1 TR-FRET (IP-One), carbachol + lithium;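 further: IP1 builds up when IMPase is blocked and the TR-FRET signal falls; potency means the concentration at half of the fitted maximal effect; plate controls were basal vehicle for no effect and high inhibitor control for full effect; nearly all actives have a fitted effect of over 50% in size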
#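 Readout is a homogeneous TR-FRET IP1 immunoassay (Ex 320, Em 665 and 620), where raised cytosolic IP1 lowers signal. Cells were CHO-M1 treated 30 min at 37C with test compounds plus a little lithium; AC50 values came from Hill-equation fitting.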
# HPGD block: blocks human HPGD enzyme activity; P15428; purified HPGD, NADH fluorescence kinetic, PGE2 substrate; Potency, µM, for inactives: at the top dose activity change, negative = inhibition, actives largely listed as inhibitors; 150,000 compounds, 4.3% hits; active means well fitted inhibition curve with a large enough effect, not every such curve was filed as active; inconclusive means small, poorly fitted or top-dose-only effect, or another doubt; inactive means no such curve, though single readings can be large or run the other way; further: potency means the concentration at half of the fitted maximal effect
#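 20 nM HPGD preincubated 15 min at room temperature with compound in 50 mM Tris-HCl pH 8, 0.01% Tween 20. Started with 1 mM NAD+ and 30 uM prostaglandin E2; NADH fluorescence (360/450 nm) read 5 times over 30-s intervals, last minus first.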
# * marks the source's active call; other numbers are inactive results; ? = inconclusive; . = not tested or not shown; [ ] = another dose, or the depositor's remark. Unless noted, the call rests on the fitted dose curve; in most records, active means well fitted curve in the direction sought with a large enough effect; inconclusive means small, poorly fitted or top-dose-only effect, or another doubt; inactive means no such curve, though single readings can be large; an effect the other way counts as inactive or inconclusive. Unless noted, on the % scale 0 is the no-effect control and ±100 the full control effect.
SMILES,ALDH1A1 inh,ALOX12 inhib,PNC inhibitor,IMPase inh,IMPase Li inh,HPGD block
O=C(Cc1ccccc1)NC(=S)Nc1ccc2oc(-c3ccccc3F)nc2c1,?,-6.7%,-16.6,11.1,8.3%[38.3 µM],-12.5%
Cc1ccc(/C=N/NC(=O)CSc2nnc(-c3ccc(Cl)cc3)n2-c2ccccc2)o1,10µM*,0.0%,?,.,14.8%,?
O=C(Cn1cnc2sc(-c3ccccc3)cc2c1=O)NCc1ccccc1,13.0%,2.2%,43.5,-0.4,-21.8%[38.3 µM],-21.2%
Cc1ccc(C2/C(=C(/O)c3cnn(-c4ccccc4)c3C)C(=O)C(=O)N2CCN2CCOCC2)o1 (stereo not given),7.94µM*,6.2%,-27.8,3.0,16.9%[38.3 µM],-18.4%
Cc1ccc(C)c(Cn2nnc3c(=O)[nH]c(C4CCCN(C(=O)C5CCCCC5)C4)nc32)c1 (stereo not given),12.6µM*,-8.0%,13.7,7.2,27.4%[38.3 µM],6.31µM*
COc1ccc(S(=O)(=O)NCC2CCCN(C(=O)c3ccco3)C2)cc1 (stereo not given),3.98µM*,.,.,.,5.4%,.
Cc1cc(Cl)ccc1NC(=S)NCc1cccs1,-0.2%,-19.7%,?,9.2,-8.2%[38.3 µM],?
CCCc1c(C(=O)Nc2cc(C)on2)cnn1-c1ccccc1,17.8µM*,.,.,.,.,.
COc1cc2c(cc1OC)Cc1cc(OC)c(OC)cc1Cc1cc(OC)c(OC)cc1C2,-3.8%,0.2%,.,.,17.5%,-1.4%
Cc1ccc(S(=O)(=O)Nc2cccc(CP(=O)(c3ccccc3)c3ccccc3)c2)cc1,23.8µM*,.,.,.,.,.
NS(=O)(=O)c1cccc(NC(=O)CN2CCc3ccccc32)c1,7.94µM*,.,.,.,2.9%,.
CCN(CC)C(=O)CSc1nc2ccccc2c(=O)n1CC1CCCCC1,11.2µM*,-12.3%,-28.3,24.0,.,.
Clc1nc(Cl)nc(N(c2ccccc2)c2ccccc2)n1,?,-2.3%,40.9,.,-5.6%,-8.7%
CC1=CC(C)C(/C=N/n2cnnc2)C(C)C1 (stereo not given),5.7%,-3.7%,-3.3,-11.0,3.3%[38.3 µM],-8.3%
O=C(c1ccccc1)c1ccc(N2CCCC2)cc1,?,-9.5%,24.3,1.3,10.9%[38.3 µM],14.1µM*
O=c1oc2ccccc2c(NCCO)c1[N+](=O)[O-],5.8%,.,.,.,0.2%,.
N/C(Cc1ccccc1)=N\OC(=O)c1cccc2ccccc12,-6.1%,2.4%,?,.,-7.6%,2.51µM*
O=C(CSc1nc2c(sc3ccccc32)c(=O)n1Cc1ccco1)NCC1CCCO1 (stereo not given),17.8µM*,2.5%,-89.1*,-5.0,30.0%[38.3 µM],4.6%
CCC(=O)CC(NC(=O)OC)c1ccc(F)cc1 (stereo not given),12.9%[13.5 µM],.,.,.,.,.
OCC(O)C(O)[C@H](O[C@H]1OC(CO)C(O)C(O)C1O)[C@H](O)CO (stereo not given in full),-4.1%,1.1%,.,.,5.5%,-5.3%
Cc1cc(C)nc(SCC(=O)N/N=C/c2cccn2-c2ccc(O)cc2)n1,-10.6%,-5.6%,?,9.1,2.6%[38.3 µM],-10.1%
COc1ccc(C(=O)CC(Nc2ccc([N+](=O)[O-])cc2)c2ccc(OC)cc2)cc1 (stereo not given),?,-4.5%,19.4,-9.3,19.0%,-12.3%
Cc1ccc(S(=O)(=O)NC(=O)NC(C)Cc2ccccc2)cc1 (stereo not given),-5.5%,.,.,.,-4.1%,.
CC(C)CC(=O)NCCCCc1ccccc1,?,-4.7%,?,.,-0.6%,15.8µM*
COC(=O)c1c(NC(=O)CN2CCC3(O)CCCCC3C2c2cc(OC)ccc2OC)sc(C)c1C (stereo not given),?,1.0%,-16.3,.,7.4%,?
SMILES,ALDH1A1 inh,ALOX12 inhib,PNC inhibitor,IMPase inh,IMPase Li inh,HPGD block
CCCCCCc1c(C[C@H](N)C(=O)O)o[nH]c1=O,3.6%,0.9%,.,-12.7,12.7%,-2.8%
C/C(O)=C1\C(=O)[C@@H]2[C@H]3c4c[nH]c5cccc(c45)C[C@H]3C(C)(C)N2C1=O,-3.6%,.,.,.,4.3%,.
CCOC(=O)CN1C(=O)S/C(=C/c2ccc(N3CCCCC3)o2)C1=O,25.1µM*,-5.4%,?,1.4,-3.4%[38.3 µM],-7.7%
COc1ccccc1NC(=O)N1c2ccccc2Sc2ccccc21,.,.,.,17.4,.,.
CC(=O)N[C@@H](C(=O)O)C(C)(C)SN=O,-11.8%,-3.5%,.,3.5,26.9%,-14.6%
CC(C)(C)c1nnc2sc(SCCN3C(=O)c4ccccc4C3=O)nn2c1=O,-2.1%,-3.5%,-15.7,11.1,4.0%[38.3 µM],-13.8%
O=C(NNC(=S)Nc1ccc(Br)cc1)c1ccc(N2CCOCC2)c([N+](=O)[O-])c1,0.891µM*,-7.9%,8.8,-4.8,0.6%,35.5µM*
Cc1cccc(C(=O)NC(=S)NNC(=O)c2ccc(Cl)cc2)c1,?,-0.8%,?,.,-3.6%,-5.5%
COc1ccc(C(=O)N/N=C2/SCC(=O)N2Cc2ccc3c(c2)OCO3)cc1OC,20µM*,-1.8%,42.8,-6.6,-22.6%[38.3 µM],-11.8%
COc1cc(OC)cc(-c2nnc(Sc3ccc(C=O)cc3[N+](=O)[O-])o2)c1,2µM*,-4.3%,-27.0,-9.8,-13.1%[38.3 µM],14.1µM*
N#Cc1c(-n2cccc2C=O)sc2c1CCCC2,31.6µM*,.,.,.,-0.4%,.
Cc1cnc(CNc2ccnc(-c3ccc(C(=O)N(C)C)cc3)n2)cn1,-5.5%,4.2%,.,.,0.7%,5.62µM*
COC(=O)C1=C(C(=O)OC)SC2(S1)C(C(=O)OC)=C(C(=O)OC)SC1=C2c2cc(C)ccc2NC1(C)C,8.91µM*,-8.6%,5.1,3.7,32.6%[38.3 µM],10µM*
O=C(CSc1nnc(CNC(=O)c2c(F)cccc2Cl)o1)Nc1cccc(F)c1,.,.,.,3.7,.,.
COc1ccc(NCC(=O)Nc2ccc(Br)cc2F)c(OC)c1,1.58µM*,.,.,.,.,.
O=C1CC(N2CCN(c3ccccn3)CC2)C(=O)N1c1ccc(Cl)cc1 (stereo not given),25.1µM*,.,.,.,-4.8%,.
CC(=O)Nc1cccc(NC(=O)CSc2nnnn2C(C)C)c1,14.1µM*,0.1%,?,6.1,3.0%,-3.2%
CCOC(=O)C1CCCN(S(=O)(=O)c2cc(OCC(=O)NC3CCCCC3)c(C)cc2Cl)C1 (stereo not given),7.08µM*,1.7%,22.7,11.3,15.9%[38.3 µM],-5.3%
Fc1ccc([C@@H]2Nc3ccccc3[C@@H]3C=CC[C@@H]32)cc1,.,.,.,4.6,.,.
Cc1ccc(SCCNC(=O)/C=C/c2ccccc2Cl)cc1,12.6µM*,-1.3%,?,4.7,42.7%[38.3 µM],?
NC(=O)Cc1nc2scc(-c3ccccc3)c2c(=O)[nH]1,12.6µM*,.,.,.,-2.5%,.
CCCCc1nc2c(c3c1C[C@H](C)OC3)CN(S(=O)(=O)c1ccc(C)cc1)CC2,-7.8%[13.5 µM],-3.0%[11.4 µM],.,.,0.9%,-3.7%

# Source: PubChem BioAssay
